This note sets out measurements from PubChem BioAssay.

Values without a mark were called inactive. For part of these data: Entries with a potency or affinity are not part of this list. Calls of active or inactive are those of the source. Unless noted, the rule behind the calls is not given here.

A word on the inhibition: it is the relative decrease from the control value, in per cent.

Assay [1] is described as follows: antimalarial activity against Dd2 strain (AID 2302;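 active = growth inhibition above 50% at the single 2 µM test dose, taken to imply half-maximal potency below 2 µM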;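 note: 0% = DMSO untreated growth and 100% = chloroquine plus artemisinin killed control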). Conditions: P. falciparum Dd2 in RBCs, LDH growth readout, 72 h; at 2 µM; active compounds read high.
The nature of assay [2]: HepG2 cytotoxicity, primary screen, cytotoxicity control for P. falciparum antimalarial project, cell-based, ATP luminescence (AID 2303;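 active = inhibition above 50%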;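 note: 0% = DMSO wells and 100% = digitonin-killed cells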). Conditions: HepG2 viability, 24-48 h, at 10 µM, active compounds read high.
Assay [3] has as its target L-lactate dehydrogenase (Plasmodium falciparum (isolate CDC / Honduras)) (UniProt Q27743). The assay can be described thus: PfLDH activity inhibition – cell lysate, 3D7 strain, counter-screen for P. falciparum growth inhibition project (AID 2304).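 Note: 0% = vehicle and 100% = reference inhibitor.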 Conditions: P. falciparum 3D7 crude extract, LDH APAD/NBT absorbance; at 2 µM; active compounds read high. Background: The purpose of a counterscreen is to sort out artefacts and off-target activity.

The nature of assay [4]: inhibition of 3D7 malaria parasite growth – strain 3D7 (AID 2306).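 Note: 0% = DMSO wells and 100% = chloroquine plus artemisinin control wells.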 Conditions: P. falciparum 3D7 erythrocytic growth, LDH absorbance, 72 h; at 2 µM; active compounds read high.
The target of assay [5] is Calcium-dependent protein kinase 1 (Plasmodium falciparum (isolate 3D7)) (UniProt P62344). The assay can be described thus: PfCDPK1 kinase inhibitors, biochemical, TCAMS library (AID 1159585; cut-off not given, nearly all actives have IC50 up to about 0.98 µM;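 note: inhibitors leave more ATP so luminescence rises with inhibition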). The following applies: recombinant PfCDPK1, Kinase-Glo ATP depletion luminescence. (Kinase-Glo reads ATP consumption through a luciferase reaction.)
Calcium-dependent protein kinase 1 (Plasmodium falciparum (isolate 3D7)), sequence (P62344 whole entry, looked up): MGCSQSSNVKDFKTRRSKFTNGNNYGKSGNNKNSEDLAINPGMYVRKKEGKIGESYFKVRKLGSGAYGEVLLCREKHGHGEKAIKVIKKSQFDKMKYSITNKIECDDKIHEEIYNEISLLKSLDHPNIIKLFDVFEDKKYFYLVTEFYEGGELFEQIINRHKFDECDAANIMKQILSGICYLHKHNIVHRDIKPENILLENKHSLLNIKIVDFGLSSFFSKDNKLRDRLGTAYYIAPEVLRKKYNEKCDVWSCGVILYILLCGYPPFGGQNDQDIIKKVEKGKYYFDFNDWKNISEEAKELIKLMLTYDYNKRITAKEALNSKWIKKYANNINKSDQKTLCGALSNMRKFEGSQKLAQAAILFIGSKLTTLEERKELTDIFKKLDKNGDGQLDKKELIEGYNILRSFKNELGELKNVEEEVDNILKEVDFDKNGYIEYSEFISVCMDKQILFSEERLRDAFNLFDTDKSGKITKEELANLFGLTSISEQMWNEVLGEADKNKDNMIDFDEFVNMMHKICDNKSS
For assay [6], the target named is Plasmodium falciparum protein kinase 6 (PK6, PF3D7_1337100) (UniProt Q8IDW1). The assay can be described thus: PfPK6 kinase inhibitors, biochemical, TCAMS library (AID 1159586). Conditions: recombinant PfPK6, Kinase-Glo ATP depletion luminescence.
Plasmodium falciparum protein kinase 6 (PK6, PF3D7_1337100), sequence (Q8IDW1 1-305): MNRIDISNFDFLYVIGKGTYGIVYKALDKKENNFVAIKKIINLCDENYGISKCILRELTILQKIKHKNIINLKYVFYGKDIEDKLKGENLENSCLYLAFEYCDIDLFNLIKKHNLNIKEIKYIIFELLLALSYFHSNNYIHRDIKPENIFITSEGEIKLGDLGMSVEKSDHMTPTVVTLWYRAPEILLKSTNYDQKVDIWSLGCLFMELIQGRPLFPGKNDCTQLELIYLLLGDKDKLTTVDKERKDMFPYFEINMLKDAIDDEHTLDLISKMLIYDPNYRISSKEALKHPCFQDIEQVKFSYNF
Assay [7] has as its target Protein kinase 7 (PK7), Plasmodium falciparum 3D7 (PF3D7_0213400) (UniProt Q7YTF7). The assay can be described thus: inhibition of Plasmodium PK7 catalytic activity – biochemical, TCAMS antimalarial set, Kinase-Glo luminescence (AID 1159587). The following applies: recombinant PfPK7, Kinase-Glo ATP depletion luminescence.
Assay [8] has as its target Calcium-dependent protein kinase 4 (Plasmodium falciparum (isolate 3D7)) (UniProt Q8IBS5). The assay can be described thus: PfCDPK4 kinase inhibitors, biochemical, TCAMS library (AID 1159588; cut-off not given, nearly all actives have IC50 up to about 0.91 µM). Conditions: recombinant PfCDPK4, Kinase-Glo ATP depletion luminescence.

L-lactate dehydrogenase (Plasmodium falciparum (isolate CDC / Honduras)), sequence (Q27743 whole entry, looked up): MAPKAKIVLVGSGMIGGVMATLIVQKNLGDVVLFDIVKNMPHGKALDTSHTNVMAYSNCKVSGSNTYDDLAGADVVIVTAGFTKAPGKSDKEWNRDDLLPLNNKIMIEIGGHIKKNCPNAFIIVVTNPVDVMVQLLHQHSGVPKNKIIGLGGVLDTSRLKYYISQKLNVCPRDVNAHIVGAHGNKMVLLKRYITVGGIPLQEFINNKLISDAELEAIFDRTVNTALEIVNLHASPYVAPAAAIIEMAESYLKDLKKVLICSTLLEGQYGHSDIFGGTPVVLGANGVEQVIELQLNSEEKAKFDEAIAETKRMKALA
Protein kinase 7 (PK7), Plasmodium falciparum 3D7 (PF3D7_0213400), sequence (Q7YTF7 1-343): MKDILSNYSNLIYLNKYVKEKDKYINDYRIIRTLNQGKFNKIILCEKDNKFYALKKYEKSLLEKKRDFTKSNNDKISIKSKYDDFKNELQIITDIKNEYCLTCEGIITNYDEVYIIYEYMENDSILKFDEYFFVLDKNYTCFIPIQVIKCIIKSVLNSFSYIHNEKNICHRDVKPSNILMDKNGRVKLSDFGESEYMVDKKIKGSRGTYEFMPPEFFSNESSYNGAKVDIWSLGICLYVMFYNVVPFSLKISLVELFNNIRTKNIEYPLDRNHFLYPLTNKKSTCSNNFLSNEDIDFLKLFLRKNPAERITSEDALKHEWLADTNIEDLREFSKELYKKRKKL
Calcium-dependent protein kinase 4 (Plasmodium falciparum (isolate 3D7)), sequence (Q8IBS5 whole entry, looked up): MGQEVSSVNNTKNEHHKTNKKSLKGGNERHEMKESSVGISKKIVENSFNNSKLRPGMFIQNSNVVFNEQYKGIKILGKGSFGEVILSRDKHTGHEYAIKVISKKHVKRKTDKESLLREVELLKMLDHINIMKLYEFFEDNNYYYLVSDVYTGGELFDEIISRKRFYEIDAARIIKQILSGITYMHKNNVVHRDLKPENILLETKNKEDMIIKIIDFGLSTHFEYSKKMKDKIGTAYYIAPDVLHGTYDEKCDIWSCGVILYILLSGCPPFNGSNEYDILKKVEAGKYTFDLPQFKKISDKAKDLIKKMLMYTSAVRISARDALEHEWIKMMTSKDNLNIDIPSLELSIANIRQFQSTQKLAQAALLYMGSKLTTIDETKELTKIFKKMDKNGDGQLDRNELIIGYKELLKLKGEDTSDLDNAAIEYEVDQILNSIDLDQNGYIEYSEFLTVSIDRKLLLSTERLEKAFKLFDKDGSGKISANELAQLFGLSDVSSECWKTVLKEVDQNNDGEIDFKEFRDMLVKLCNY

In the case of `c1ccc2cc3c(Nc4ccc(N5CCCCC5)cc4)ccnc3cc2c1`, the values for the growth inhibition in assay [1] and in assay [4] were 36% and 100% (active), respectively. The inhibition in assay [2] is 21%; in assay [3], -4%. In addition, the result in assay [5], in assay [6], in assay [7] and in assay [8] was inactive.

Take `CN(C)CCOc1ccc(-c2cc(-c3ccc(Cl)c(O)c3)c(-c3ccncc3)[nH]2)cc1`: the growth inhibition was 92% (active) in assay [1] and 98% (active) in assay [4]. The results for the inhibition in assay [2] and in assay [3] were 54% (active) and 5%, respectively. Besides, the outcome in assay [5], in assay [6], in assay [7] and in assay [8] was inactive.

For `Cc1cc(=O)[nH]c(/N=C(/N)NOCc2ccccc2)n1`, the growth inhibition in assay [1] was 1%; in assay [4] it was 101% (active). In addition, the inhibition in assay [2] and in assay [3] was 0% throughout. Also, the outcome in assay [5], in assay [6], in assay [7] and in assay [8] was inactive.

On to `CN1C(C)(C)CC(NC(=O)c2ccc(-c3nc4ccc(Cl)cc4[nH]3)cc2)CC1(C)C`, for which the growth inhibition was 36% in assay [1] and 99% (active) in assay [4]. Besides, the inhibition in assay [2] is 23%; in assay [3] it was -3%. Also, the outcome in assay [5], in assay [6], in assay [7] and in assay [8] was inactive.

Take `Cc1ccccc1C1CCN(C2CCC(NC(=O)/C=C/c3cc(C(F)(F)F)ccc3F)CC2)CC1` (stereo not drawn): the figures for the growth inhibition in assay [1] and in assay [4] were 45% and 100% (active), respectively. Moreover, the inhibition in assay [2] is 56% (active); in assay [3] it was -2%. The result in assay [5], in assay [6], in assay [7] and in assay [8] was inactive.

Take `O=c1cc(NCCCNCc2ccc(Cl)c(Cl)c2)[nH]c2cc(F)cc(F)c12`: the growth inhibition in assay [1] was 94% (active); in assay [4] it was 102% (active). In addition, the results for the inhibition in assay [2] and in assay [3] were 11% and 0%, respectively. The result in assay [5], in assay [6], in assay [7] and in assay [8] was inactive.

Regarding `CCOC(=O)N1CCN(C(=O)Nc2ccc(Cl)cc2)CC1`, the growth inhibition is -2% in assay [1] and 92% (active) in assay [4]. Also, the inhibition in assay [2] was 4%; in assay [3], 0%. Further, the outcome in assay [5], in assay [6], in assay [7] and in assay [8] was inactive.

For the molecule `COC(=O)c1cccc(CNCc2cccc(-c3ccc(-c4nc5ccc(C(F)(F)F)cc5[nH]4)cc3)c2)c1`, the results for the growth inhibition in assay [1] and in assay [4] were 83% (active) and 102% (active), respectively. Moreover, the figures for the inhibition in assay [2] and in assay [3] were 13% and 3%, respectively. The result in assay [5], in assay [6], in assay [7] and in assay [8] was inactive.

As for `CCCC1CCNC(C(O)c2ccnc3ccc(OC)cc23)C1` (stereo not drawn), the growth inhibition in assay [1] was 78% (active); in assay [4] it was 98% (active). Further, the inhibition in assay [2] is -15%; in assay [3], -3%. Further, the outcome in assay [5], in assay [6], in assay [7] and in assay [8] was inactive.

For the molecule `CCC(=O)c1ccc(-c2ccc(=O)n(CC(=O)N(CCN(CC)CC)Cc3ccc(-c4ccc(C(F)(F)F)cc4)cc3)n2)cc1`, the growth inhibition was 67% (active) in assay [1] and 98% (active) in assay [4]. In addition, the inhibition in assay [2] was 91% (active); in assay [3], -7%. The result in assay [5], in assay [6], in assay [7] and in assay [8] was inactive.

Turning to `O=C(CNC(=O)c1ccc(O)cc1)Nc1ccc(-c2cccc(-c3nc4ccc(C(F)(F)F)cc4[nH]3)c2)cc1`, the growth inhibition in assay [1] is 47%; in assay [4], 92% (active). In addition, the inhibition in assay [2] was 26%; in assay [3] it was 3%. Besides, the result in assay [5], in assay [6], in assay [7] and in assay [8] was inactive.

In the case of `COc1cc(NC(=O)c2cccc([N+](=O)[O-])c2)cc(S(=O)(=O)c2ccc(Cl)cc2)c1`, the growth inhibition is 23% in assay [1] and 88% (active) in assay [4]. In addition, the inhibition was -12% in assay [2] and -3% in assay [3]. Besides, the result in assay [5], in assay [6], in assay [7] and in assay [8] was inactive.

`CC(C)c1ccc(CN2CCCCC(NC(=O)c3cc(-c4ccccc4F)cs3)C2)cc1` (stereo not drawn): the growth inhibition was 84% (active) in assay [1] and 99% (active) in assay [4]. For the same molecule, the inhibition is 18% in assay [2] and -2% in assay [3]. For the same molecule, the result in assay [5], in assay [6], in assay [7] and in assay [8] was inactive.

In the case of `O=c1c2ccc(F)cc2sn1-c1ccc(Cl)cc1`, the growth inhibition is 11% in assay [1] and 98% (active) in assay [4]. In addition, the figures for the inhibition in assay [2] and in assay [3] were 8% and -2%, respectively. The result in assay [5], in assay [6], in assay [7] and in assay [8] was inactive.

Take `O=C(CCc1cnc[nH]1)Nc1cccc(-c2cccc(-c3nc4ccc(C(F)(F)F)cc4[nH]3)c2)c1`: the growth inhibition in assay [1] was 99% (active); in assay [4] it was 101% (active). Also, the inhibition in assay [2] is 17%; in assay [3], 7%. Further, the outcome in assay [5], in assay [6], in assay [7] and in assay [8] was inactive.

For `CCN(CC)CCCC(C)Nc1c(-c2ccc(Br)cc2)cnc2ccccc12` (stereo not drawn), the growth inhibition in assay [1] is 95% (active); in assay [4], 100% (active). In addition, the inhibition was 7% in assay [2] and -1% in assay [3]. The result in assay [5], in assay [6], in assay [7] and in assay [8] was inactive.

As to `N#Cc1ccc(N2CCN(Cc3ccc(-c4ccc(-c5nc6ccc(C(F)(F)F)cc6[nH]5)cc4)cc3)CC2)nc1`, the growth inhibition in assay [1] is 90% (active); in assay [4] it was 101% (active). In addition, the inhibition in assay [2] is 19%; in assay [3], 4%. In addition, the outcome in assay [5], in assay [6], in assay [7] and in assay [8] was inactive.

Turning to `NCc1ccc(-c2ccccc2CNC2CCN(Cc3ccccc3)CC2)cc1`, the growth inhibition in assay [1] is 3%; in assay [4] it was 94% (active). The inhibition in assay [2] was 20%; in assay [3], -2%. Also, the result in assay [5], in assay [6], in assay [7] and in assay [8] was inactive.

Take `Cc1cccc(C)c1N1CCN(C2CCC(NC(=O)c3cc4ccccc4[nH]3)CC2)CC1` (stereo not drawn): the growth inhibition in assay [1] was 64% (active); in assay [4], 101% (active). Moreover, the inhibition in assay [2] is 31%; in assay [3], -7%. Besides, the outcome in assay [5], in assay [6], in assay [7] and in assay [8] was inactive.

In the case of `O=C(NCCCCN1CCC(O)(c2ccc(Cl)cc2)CC1)c1ccc(Br)cc1`, the growth inhibition is 48% in assay [1] and 82% (active) in assay [4]. In addition, the results for the inhibition in assay [2] and in assay [3] were 41% and 4%, respectively. In addition, the result in assay [5], in assay [6], in assay [7] and in assay [8] was inactive.

With `COc1ccc(NC(=O)C2c3ccccc3C(=O)N(C3CCCC3)C2c2cccs2)cc1OC` (stereo not drawn), the growth inhibition in assay [1] was 96% (active); in assay [4], 90% (active). The inhibition is -5% in assay [2] and -2% in assay [3]. Also, the result in assay [5], in assay [6], in assay [7] and in assay [8] was inactive.
